The values that follow come from PubChem BioAssay AID1053124 (Broad Institute, 2014).

Entries with a potency or affinity are not part of this list. Active and inactive are the calls of the source.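 The calls were made as follows: active = cell killing whose fitted half-effect concentration is at most twice the top valid dose tested; inconclusive = flat curve with 30 to 70% killing, or a poor fit; inactive = effect in the rising direction, plus the rest.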

A short description of the assay: A549 cell cytotoxicity, dose response, cytotoxicity control, ATP luminescence, cherry-pick, set 2 (AID 1053124). As to conditions: A549 viability, ATP luminescence (CellTiter-Glo), 72 h; series mostly up to 26 µM. On the technique in general: In ATP-based viability assays light output follows the ATP content of the culture.
On to `CCOC1=NN(c2ncc(C(F)(F)F)cc2Cl)C(=O)C1`, for which the outcome was inactive.

With `CCCN1CCc2c(sc(NC(=O)C3CCN(S(=O)(=O)c4cccs4)CC3)c2C(N)=O)C1`, the compound was classed as inactive.

On to `Cc1ccc(S(=O)(=O)CCC(=O)OCC(=O)Nc2cccc(S(=O)(=O)N3CCCCC3)c2)cc1`, for which the result was inactive.

On to `COc1cc(C(=O)NCCCNc2nc3c(C)cc(C)cc3cc2C#N)cc(OC)c1OC`, for which the compound was called inactive.

For `CCOc1ccc(-n2c(SCC(=O)Nc3nccs3)nnc2-c2ccoc2C)cc1`, the compound was classed as inactive.

`CCc1nnc(NC(=O)c2ccc(-c3ccccc3F)o2)s1`: the outcome was inactive.

Regarding `CC(C)C(=O)Nc1sc2c(c1C(N)=O)CCN(Cc1ccccc1)C2`, the outcome was inactive.

Consider `O=C(NCc1nnnn1-c1ccc(Cl)cc1)C1CC(=O)N(c2ccc(F)cc2)C1` (centres undefined), for which the compound was classed as inactive.

Take `O=C(O)c1cccc(NC(=O)c2cn(-c3ccccc3)nc2-c2cccc(Br)c2)c1`: the call was inactive.

Turning to `CCC(C)n1c(=N)c(C#N)cc2c(=O)n3cccc(C)c3nc21` (centres undefined), the outcome was inactive.

On to `COCCCn1c(=N)c(C(=O)NC2CCCCC2)cc2c(=O)n3ccccc3nc21`, for which the result was inactive.

As to `O=C(NCc1ccc(F)cc1)C1CCCN1C(=O)Nc1cccc(F)c1` (centres undefined), the compound was classed as inactive.

On to `O=C(c1cccc(Cl)c1)N1CCC(=O)N(C(COCc2ccccc2)Cc2ccccc2)CC1` (centres undefined), for which the compound was classed as inactive.

With `Nn1c(SCC(=O)N2CCCC2)nnc1-c1cccs1`, the result was inactive.

On to `O=C(COC(=O)c1cc(S(=O)(=O)N2CCCCC2)ccc1N1CCOCC1)c1ccccc1Cl`, for which the compound was called inactive.

Turning to `COc1ccc(Br)c(Cn2c(C)c(C(=O)NCc3ccc4c(c3)OCCO4)sc2=O)c1`, the result was inactive.

As to `COCCCOc1cc(NCc2ccccc2)c2ncn(C(C)C)c2c1`, the compound was classed as inactive.

With `CCOc1ccc2nc(NCCCNS(=O)(=O)c3ccc(F)cc3)c(C#N)cc2c1`, the result was inactive.

As for `COc1ccc(C2C3=C(CCCC3=O)N(CC(=O)O)C3=C2C(=O)CCC3)cc1`, the call was inactive.

As for `Cc1c(Nc2c3ccccc3nc3ccccc23)c(=O)n(-c2ccccc2)n1C`, the outcome was inactive.

For the compound `CCN(CC)CCNC(=O)c1sc2nc(-c3ccccc3)cn2c1C`, the call was inactive.

For `O=C(O)c1ccc(N2N=C(c3ccccc3)CC2c2ccccc2)cc1` (centres undefined), the compound was classed as inactive.

Turning to `CCc1nc2ccc(C(=O)NCCc3c[nH]c4ccccc34)cn2c1N(C=O)CCC(C)C`, the outcome was inactive.

For the compound `CC(=O)OC[C@@H]1CN(Cc2ccccc2)C[C@H](n2cnc3c(N(C)C(C)C)ncnc32)O1`, the call was inactive.

As to `CC1CCN(S(=O)(=O)N2CCC(C(=O)NC3CCCC3)CC2)CC1`, the outcome was inactive.

Consider `COc1ccccc1C1C2=C(CC(C)(C)CC2=O)N(CC(=O)O)C2=C1C(=O)CC(C)(C)C2`, for which the compound was classed as inactive.

As to `O=[N+]([O-])c1cccc(-c2n[nH]c(=S)n2-c2ccc(Br)cc2)c1`, the outcome was inactive.

Consider `COCCN1C=C(C(=O)OC)C(c2ccc(Cl)cc2)C(C(=O)OC)=C1`, for which the result was inactive.

As for `COc1ccccc1NS(=O)(=O)c1cc(NC(=O)CCNC(C)=O)ccc1C`, the result was inactive.

With `COc1c(Cl)cc(-c2noc(C)c2C(=O)NCc2ccc3c(c2)OCO3)cc1Cl`, the result was inactive.

Take `CCOCCCNc1c(CC)c(C)c(C#N)c2nc3ccccc3n12`: the call was inactive.

As to `CCn1c(=NC(=O)CSC(C)=O)sc2cc(OC)ccc21`, the compound was called inactive.

As for `CCc1cccc(OC2OC(CO)C(O)C(O)C2NC(C)=O)c1` (centres undefined), the outcome was inactive.

For the compound `CC(C)N1CCc2c(sc(NC(=O)Cc3ccccc3)c2C#N)C1`, the outcome was inactive.

As to `COc1ccc(C2C3=C(CC(C)(C)CC3=O)N(C)C3=C2C(=O)CC(C)(C)C3)cc1`, the outcome was inactive.

Take `Cc1ccc(S(=O)(=O)c2cc3c(=O)n4ccccc4nc3n(C)c2=N)cc1`: the outcome was inactive.

`S=c1[nH]c2ccc(Cc3ccc4[nH]c(=S)[nH]c4c3)cc2[nH]1`: the compound was called inactive.

Turning to `COc1cc(/C=C(\C#N)C(=O)NC(C)C)cc(Cl)c1O`, the call was inactive.

Take `COc1ccc(CCNC(=O)CSc2cn(Cc3cccc(C)c3)c3ccccc23)cc1OC`: the call was inactive.
